# PubChem BioAssay AID1494156 (National Center for Advancing Translational Sciences (NCATS), 2020)
# Results filed as inconclusive are left out. Active and inactive are the calls of the source. Calls follow the shape of the full dose curve.
# Test: VSV-G qHTS counterscreen for inhibitors of MERS-S pseudo-typed particle cell entry
# Conditions: VSV-G pseudotyped particle cell entry, luciferase counterscreen; series mostly up to 57.1 µM
SMILES,Potency,"activity, negative = inhibition"
C[C@H]1[C@H](OC(=O)CCC(=O)O)O[C@@H]2O[C@@]3(C)CC[C@H]4[C@H](C)CC[C@@H]1[C@@]24OO3,0.681 µM (active),
Nc1nc(Cl)nc2c1ncn2C1CC(O)C(CO)O1 (stereo not drawn),9.61 µM (active),
CN(C/C=C/c1ccccc1)Cc1cccc2ccccc12,inactive,
Cc1cc(-n2c(=O)[nH]c(=O)n(C)c2=O)ccc1Oc1ccc(S(=O)(=O)C(F)(F)F)cc1,9.61 µM (active),
CC[C@H](C)C(=O)O[C@H]1C[C@@H](C)C=C2C=C[C@H](C)[C@H](CC[C@@H]3C[C@@H](O)CC(=O)O3)[C@H]21,inactive,
CCOc1cc2ncc(C#N)c(Nc3ccc(OCc4ccccn4)c(Cl)c3)c2cc1NC(=O)/C=C/CN(C)C,,-3.61% [at 11.2 µM] (inactive)
CC(C)(C)C(=O)OCOP(=O)(COCCn1cnc2c(N)ncnc21)OCOC(=O)C(C)(C)C,0.0429 µM (active),
CC(C)C[C@H](NC(=O)[C@H](CCc1ccccc1)NC(=O)CN1CCOCC1)C(=O)N[C@@H](Cc1ccccc1)C(=O)N[C@@H](CC(C)C)C(=O)[C@@]1(C)CO1,0.192 µM (active),
Cc1nnc(C(=O)NC(C)(C)c2nc(C(=O)NCc3ccc(F)cc3)c(O)c(=O)n2C)o1,0.0038 µM (active),
CCc1c2c(nc3ccc(OC(=O)N4CCC(N5CCCCC5)CC4)cc13)-c1cc3c(c(=O)n1C2)COC(=O)[C@]3(O)CC,10.8 µM (active),
CC(CN(C)C)CN1c2ccccc2CCc2ccccc21 (stereo not drawn),inactive,
CCCCN=C(N)N=C(N)N,inactive,
Cc1nn(C)c2c1C(c1ccccc1F)=NCC(=O)N2C,6.07 µM (active),
